From PubChem BioAssay come the findings set out here.

For part of these data: Potency and affinity values are given separately. Activity calls are given as the source filed them.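 How the source made its calls, unless noted: active means fitted half-maximal concentration within 10 nM to 100 µM, steepness 0.5 to 2, significant signal drop, low assay interference; inactive means the rest.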

For assay [1], the target named is Cell division control protein 42 homolog (Homo sapiens) (UniProt P60953). The assay is described as follows: activated mutant Cdc42 GTP-binding inhibitors, dose response, biochemical, multiplex bead flow cytometry, Bodipy-FL-GTP (AID 1333;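 active means fitted half-maximal concentration within the tested dose range, moderate curve steepness, a statistically real signal drop, and little compound fluorescence or tag-binding interference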). A general note: Flow cytometry measures light scatter and fluorescence of single cells or particles in a stream.
Assay [2] shares this target. In words: wildtype Cdc42 GTP-binding inhibitors, dose response, biochemical, multiplex bead flow cytometry, Bodipy-FL-GTP (AID 1334;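 active means fitted half-maximal concentration within the tested range, moderate curve steepness, significant signal drop, and little compound fluorescence or bead-linkage interference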). To be noted: bead-based flow cytometry, Bodipy-FL-GTP binding to GST-Cdc42; at 100 µM (top of the series) unless noted.
The target in assay [3] is GTPase HRas (Homo sapiens) (UniProt P01112). The assay is described as follows: inhibitors of GTP binding to wildtype Ras, dose response, biochemical, multiplex bead flow cytometry (AID 1335). The settings on record: bead-based flow cytometry, Bodipy-GTP binding to GST-Ras; at 100 µM (top of the series) unless noted.
Assay [4] has as its system Ras-related protein Rab-7a (dog), GTP binding. In words: Rab7 GTP binding inhibitors, potency, dose response, biochemical, wildtype, multiplex bead flow cytometry (AID 1336; call rule not given here).
For assay [5], the target named is Ras-related C3 botulinum toxin substrate 1 (Homo sapiens) (UniProt P63000). The assay is described as follows: wildtype Rac1 GTP binding inhibitors, dose response, biochemical, multiplex bead flow cytometry (AID 1340;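 active means dose curve with midpoint inside tested range, moderate steepness, plateau gap beyond fit error, low compound glow and bead-link interference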). To be noted: GST-Rac1 beads, Bodipy-FL-GTP binding; at 100 µM (top of the series) unless noted.
Assay [6] concerns the target GTPase HRas (Homo sapiens) (UniProt P01112). In words: activated Ras mutant GTP binding inhibitors, dose response, biochemical, multiplex bead flow cytometry (AID 1341;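 active means dose-response curve with midpoint inside the tested range, moderate steepness, significant amplitude and little compound fluorescence or bead-attachment interference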;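 further: GST-tagged constitutively activated Ras mutant immobilized on beads and multiplexed with other GTPases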).

Chain of Cell division control protein 42 homolog (Homo sapiens) (P60953 whole entry, looked up): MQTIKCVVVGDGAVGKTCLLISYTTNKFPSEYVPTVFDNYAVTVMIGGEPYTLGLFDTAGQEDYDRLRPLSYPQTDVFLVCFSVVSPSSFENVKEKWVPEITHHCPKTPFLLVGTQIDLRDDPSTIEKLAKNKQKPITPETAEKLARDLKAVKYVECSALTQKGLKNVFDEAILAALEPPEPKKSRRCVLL
Chain of GTPase HRas (Homo sapiens) (P01112 whole entry, looked up): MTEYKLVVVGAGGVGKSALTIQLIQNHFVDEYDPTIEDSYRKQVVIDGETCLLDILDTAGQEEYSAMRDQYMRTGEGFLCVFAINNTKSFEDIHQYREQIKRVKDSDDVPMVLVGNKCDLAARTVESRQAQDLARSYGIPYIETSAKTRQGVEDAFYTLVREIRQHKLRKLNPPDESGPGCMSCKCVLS

With `COc1cc(-c2cc(-c3ccc(O)cc3)nc(N)c2C#N)ccc1O`, the call in assay [1], in assay [4] and in assay [6] was inactive. In assay [2], the fluorescence, percent of control (lower = inhibition) came out at 28%. The compound also returned a GTP binding, percent of control in assay [3] of 70.9%. Besides, the GTP binding signal, raw median fluorescence (lower = inhibition) (MCF (arbitrary fluorescence units)) in assay [5] was found to be 158.
Consider `COc1cccc(/C=N/Nc2nn3cnnc3c3ccccc23)c1O`, for which the call in assay [1], in assay [4] and in assay [6] was inactive. Besides, the fluorescence, percent of control (lower = inhibition) in assay [2] amounted to 35.9%. The GTP binding, percent of control in assay [3] was 44.6%. This compound also showed a GTP binding signal, raw median fluorescence (lower = inhibition) (MCF (arbitrary fluorescence units)) in assay [5] of 126.
As for `COc1ccc(-c2nnc(S/C(=C/c3ccc(Cl)cc3)C(=O)O)o2)cc1`, the compound was classed as inactive in assay [1], in assay [4] and in assay [6]. In assay [2], the fluorescence, percent of control (lower = inhibition) worked out at 35.8%. For the same compound, the GTP binding, percent of control in assay [3] is 81.6%. In assay [5], the GTP binding signal, raw median fluorescence (lower = inhibition) (MCF (arbitrary fluorescence units)) turned out to be 218.
Turning to `CC(=O)N1C(=O)/C(=C2\SC(=S)N(NC(=O)c3ccc(O)cc3)C2=O)c2ccccc21`, the compound was called inactive in assay [1], in assay [4] and in assay [6]. Besides, in assay [2], the fluorescence, percent of control (lower = inhibition) is 31.6%. The same compound showed a GTP binding, percent of control in assay [3] of 70.8%. The compound also returned a GTP binding signal, raw median fluorescence (lower = inhibition) (MCF (arbitrary fluorescence units)) in assay [5] of 155.
For `CC(C)c1ccc(C(=O)NC2=NCCS2)cc1`, the outcome in assay [1], in assay [4] and in assay [6] was inactive. The fluorescence, percent of control (lower = inhibition) in assay [2] is 50.5%. The compound also registered a GTP binding, percent of control in assay [3] of 62.6%. In addition, the GTP binding signal, raw median fluorescence (lower = inhibition) (MCF (arbitrary fluorescence units)) in assay [5] was determined as 204.
For `O=C(Cn1nc(-c2ccccc2)c2ccccc2c1=O)Nc1ccccn1`, the call in assay [1], in assay [4] and in assay [6] was inactive. Also, the fluorescence, percent of control (lower = inhibition) in assay [2] was determined as 45.6%. This compound also yielded a GTP binding, percent of control in assay [3] of 58.1%. Further, the GTP binding signal, raw median fluorescence (lower = inhibition) (MCF (arbitrary fluorescence units)) in assay [5] was found to be 194.
Consider `Cc1cccc(Cc2c(C)nc3nc(SCC(=O)O)nn3c2C)c1`, for which the compound was classed as inactive in assay [1], in assay [4] and in assay [6]. Also, the fluorescence, percent of control (lower = inhibition) in assay [2] came to 30.6%. Moreover, the GTP binding, percent of control in assay [3] amounted to 81.6%. Further, in assay [5], the GTP binding signal, raw median fluorescence (lower = inhibition) (MCF (arbitrary fluorescence units)) was found to be 227.
As to `COc1ccccc1OCCn1cc(C(=O)O)c2ccccc21`, the compound was classed as inactive in assay [1], in assay [4] and in assay [6]. In addition, in assay [2], the fluorescence, percent of control (lower = inhibition) stood at 102%. The GTP binding, percent of control in assay [3] stood at 139%. This compound also showed a GTP binding signal, raw median fluorescence (lower = inhibition) (MCF (arbitrary fluorescence units)) in assay [5] of 87.3.
As to `O=C(Cn1cnc2cc([N+](=O)[O-])ccc2c1=O)NCc1ccc(Cl)cc1`, the compound was classed as inactive in assay [1], in assay [4] and in assay [6]. In addition, in assay [2], the fluorescence, percent of control (lower = inhibition) stood at 34.9%. In addition, the GTP binding, percent of control in assay [3] was determined as 82.3%. Moreover, the GTP binding signal, raw median fluorescence (lower = inhibition) (MCF (arbitrary fluorescence units)) in assay [5] is 192.
In the case of `COc1ccc2oc(COc3ccccc3)c(C(=O)O)c2c1`, the result in assay [1], in assay [4] and in assay [6] was inactive. For the same compound, the fluorescence, percent of control (lower = inhibition) in assay [2] came to 59.6%. Moreover, the GTP binding, percent of control in assay [3] is 87.3%. Also, the GTP binding signal, raw median fluorescence (lower = inhibition) (MCF (arbitrary fluorescence units)) in assay [5] amounted to 29.6.
As to `COc1ccc(-c2cc(-c3ccc(O)cc3)nc(N)c2C#N)cc1OC`, the outcome in assay [1], in assay [4] and in assay [6] was inactive. In assay [2], the fluorescence, percent of control (lower = inhibition) turned out to be 32.2%. The compound also showed a GTP binding, percent of control in assay [3] of 77.1%. In addition, the GTP binding signal, raw median fluorescence (lower = inhibition) (MCF (arbitrary fluorescence units)) in assay [5] was 184.
Consider `CCOC(=O)C1(Cc2cccc(F)c2)CCN(Cc2nc(CC)[nH]c2C)CC1`, for which the compound was called inactive in assay [1], in assay [4] and in assay [6]. The fluorescence, percent of control (lower = inhibition) in assay [2] was 48.2%. The GTP binding, percent of control in assay [3] stood at 90.4%. In assay [5], this compound gave a GTP binding signal, raw median fluorescence (lower = inhibition) (MCF (arbitrary fluorescence units)) of 274.
Turning to `COc1cc(N2CCCC2)c(OC)cc1/C=c1/sc2nc3ccccc3n2c1=O`, the outcome in assay [1], in assay [4] and in assay [6] was inactive. In addition, in assay [2], the fluorescence, percent of control (lower = inhibition) worked out at 76%. In addition, the GTP binding, percent of control in assay [3] came to 82%. The GTP binding signal, raw median fluorescence (lower = inhibition) (MCF (arbitrary fluorescence units)) in assay [5] is 195.
Regarding `Cc1csc(NC(=O)c2cc(=O)[nH]c3ccc(S(=O)(=O)N4CCOCC4)cc23)n1`, the compound was classed as inactive in assay [1], in assay [4] and in assay [6]. Besides, in assay [2], the fluorescence, percent of control (lower = inhibition) was found to be 31.8%. The compound further registered a GTP binding, percent of control in assay [3] of 74.5%. Besides, in assay [5], the GTP binding signal, raw median fluorescence (lower = inhibition) (MCF (arbitrary fluorescence units)) was found to be 190.
